In the library only some 4.6% were active in any assay of this set; here they are far more common.
tim10-1 inh: inhibits growth of tim10-1 mutant yeast. S. cerevisiae tim10-1 ts strain growth, BacTiter-Glo, 24 h. inhibition, % at 20 µM. 330,000 compounds, 2.2% hits;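 active = inhibition of at least 40%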;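 also: mutant grown at 25 °C; 0% = DMSO wells with yeast and 100% = wells holding no yeast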
SKKanGAS inh: SKKanGAS growth inhibition | S. pyogenes SKKanGAS, kanamycin growth, BacTiter-Glo, 6 h | inhibition, % at 7.5 µM | 300,000 compounds, 1.3% hits | AID 1662;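 active = mean replicate score, as percent of positive control median, at least 50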;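 also: strain carries kanamycin resistance gene driven by streptokinase promoter and grows in 40 µg/ml kanamycin; loss of luminescence reflects streptokinase promoter inhibition or plain growth inhibition; 0% = median of DMSO wells and 100% = positive control at its reference dose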
tim23-1 inh: growth inhibitors of tim23-1 mutant yeast; S. cerevisiae tim23-1 growth, BacTiter-Glo luminescence, 24 h; inhibition, % at 20 µM; 330,000 compounds, 1.3% hits; AID 463212;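 active = growth inhibition of the mutant yeast at or above 50%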;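 also: temperature-sensitive mutant grown at 25 °C; plate controls were DMSO-treated mutant yeast for no effect and medium wells lacking yeast for full effect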
TIM10 inh: inhibits growth of TIM10 yeast strain; inhibition, % at 10 µM; 330,000 compounds, 1.4% hits; S. cerevisiae TIM10 strain growth, BacTiter-Glo luminescence, 24 h;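 active = inhibition of 40% or more at the single tested concentration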;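 also: wild-type TIM10 isogenic control strain grown at permissive 25 °C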
NALP3 yeast inh: NALP3 inhibition in yeast. Yeast reconstituted NLRP3/ASC/caspase-1, beta-gal luminescence, 24 h. inhibition, % at 10 µM. 330,000 compounds, 0.39% hits. AID 2825;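 active = inhibition of 50% or more; inactive = inhibition below 50%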;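 also: plate controls were induced DMSO wells for no effect and uninduced yeast grown without galactose for full effect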
tim23-1 conf: confirmation of tim23-1 mutant yeast growth inhibitors | inhibition, % at 20 µM | S. cerevisiae tim23-1 growth, BacTiter-Glo luminescence, 24 h | shares compounds with tim23-1 inh | 4,400 compounds, 83% hits;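 active = inhibition above about 39% in either of two replicate wells at 20 µM, limit read from the data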;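 also: temperature-sensitive tim23-1 mutant grown at 25 °C; 0% = DMSO wells with yeast and 100% = medium wells without yeast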
* marks the source's active call; other numbers are inactive results; / = no result shown.

SMILES | tim10-1 inh | SKKanGAS inh | tim23-1 inh | TIM10 inh | NALP3 yeast inh | tim23-1 conf
O=S(=O)(c1ccc(F)cc1)c1snnc1-c1ccccc1 | / | 6 | / | / | / | /
CCCOc1cccc(-c2cc(C(=O)N/N=C/c3cccnc3)c3ccccc3n2)c1 | 8 | / | 14 | -8 | 8 | /
O=C(CCC(=O)Nc1ccc(F)cc1)N/N=C/c1cc([N+](=O)[O-])ccc1O | 6 | -1 | -34 | 3 | -1 | /
Oc1ccccc1-c1cc(-c2ccccc2)n[nH]1 | -9 | / | 71* | 18 | 36 | 60*
CC(C)(C)c1ccc(OCC(=O)NCc2ccco2)c(Br)c1 | 34 | 7 | 56* | 34 | 27 | 62*
COc1ccc(C(=O)NC(=S)N2CCC(C)CC2)cc1Br | 37 | 24 | 57* | 28 | 26 | 37
CC(=O)NC(c1ccc(C)cc1)c1cc(Cl)c2cccnc2c1O (centres undefined) | -3 | 98* | 62* | -2 | 48 | 68*
O=C1NN=C(c2ccc(Br)cc2)CC1c1ccc(Cl)cc1 (centres undefined) | 29 | / | 60* | 18 | 2 | 72*
COc1cccc(NC(=O)c2cc3cccc(OC)c3o/c2=N\O)c1 | 16 | -7 | 58* | 11 | 1 | 47*
COCCN1CCN(C(=O)c2cc(COc3cc(C)ccc3C)on2)CC1 | 8 | 1 | 4 | 13 | 6 | /
O=C(/C=C/c1ccc(F)cc1)NC(=S)Nc1ccccc1 | 10 | -1 | 26 | 14 | 21 | /
CC(C)c1ccc(/C=C/C(=O)NC(=S)NN2CCOCC2)cc1 | 29 | / | 54* | 27 | 10 | 36
C=CCN(c1ccc(C(=O)NCCCn2ccnc2)cc1)S(C)(=O)=O | 11 | 9 | 6 | -6 | 1 | /
COCCn1c(=NC(=O)CSCC(=O)N2CCOCC2)sc2cc(C)ccc21 | 7 | 4 | 16 | 1 | 14 | /
COc1ccc(S(=O)(=O)N2CCc3ccccc3C2)cc1 | 19 | 10 | 53* | 29 | 27 | 45*
O=C(CCN1C(=O)C2CC=CCC2C1=O)Nc1nc(-c2ccc(F)c(F)c2)cs1 (centres undefined) | 0 | / | 13 | -16 | 1 | /
O=C(Nc1ccccc1N(C(=O)c1ccco1)S(=O)(=O)c1cccs1)c1ccco1 | 30 | -1 | 54* | 23 | -4 | 38*
O=C(c1cc(Br)c(Br)s1)N1CCc2ccccc2C1 | 2 | / | 52* | 27 | 7 | 53*
CCOC(=O)c1c(C)oc2c1c(C(c1cccnc1)N1CCCCC1)c(O)c1ccccc12 (centres undefined) | 26 | 1 | 50* | 18 | 11 | 45*
CC1=C(c2ccccc2)C(=S)NC(C)(C)C1 | -6 | 16 | 18 | 1 | 12 | /
Nc1n[nH]c(C2CC2)c1N=Nc1ccc(Cl)cc1 | 8 | -4 | 69* | 25 | 21 | 24
Cc1sc(NC(=O)c2ccco2)nc1-c1ccccc1 | 35 | 2 | 56* | 31 | 30 | 72*
CN1CCCN(S(=O)(=O)c2cccc(C#N)c2)CC1 | -11 | -6 | 14 | -24 | 9 | /
O=C(Nc1ccc(-c2cn3c(n2)SCC3)cc1)c1ccco1 | 11 | -3 | 51* | 16 | 12 | 44*
CC1CC(=O)Nc2ccccc2N1C(=O)CSc1ncnc2sccc12 (centres undefined) | -11 | / | -6 | -10 | 10 | /
SMILES | tim10-1 inh | SKKanGAS inh | tim23-1 inh | TIM10 inh | NALP3 yeast inh | tim23-1 conf
COc1cccc(Nc2nc3ccc(OC)cc3s2)c1 | 18 | 7 | 61* | 37 | 26 | 57*
CC1CCCCN1C(=O)Nc1cccc(Cl)c1 (centres undefined) | 16 | -2 | 51* | 17 | 4 | 48*
CC(=O)Nc1ccc(SCC(=O)Nc2cc(C(C)(C)C)nn2-c2ccccc2)cc1 | 21 | -6 | 18 | 8 | 0 | /
O=C(c1ccco1)N1CCN(C(=S)Nc2cccc([N+](=O)[O-])c2)CC1 | 1 | -7 | -2 | 14 | 18 | /
Cc1ccnc(NC(=O)c2cc(F)c(F)cc2Cl)n1 | 28 | 1 | 62* | 20 | 0 | 47*
Cc1c(O)cc2c(c1O)C(=O)CC(c1ccccc1)O2 (centres undefined) | 38 | 3 | 51* | 31 | 0 | 48*
CCCc1nn2c(=O)cc(CSCC(=O)Nc3ccc(OC)cc3)nc2s1 | -12 | -3 | 8 | 6 | 4 | /
C[C@@]12C(=O)Nc3cc(Cl)ccc3C(=O)N1[C@H]1c3ccccc3OC[C@@H]1[C@@H]2c1ccccc1 | 23 | / | 34 | 7 | 16 | /
